About 83,000 compounds went through this panel and 20% of them were active in at least one assay; those are over-represented in the sample as a whole.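 Plates (96-well) were seeded with cells, treated with compound at one concentration, and incubated for 48 hours before percent growth was determined.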 Unmarked numbers belong to inactive results. The source made the active and inactive calls.

The subject of this experiment is OVCAR-4 ovarian. In words: NCI-60 one-dose screen, 48 h (100 = growth as untreated, 0 = no growth, -100 = all killed). As to conditions: 10 µM unless noted. How it is done:
Growth inhibition of the OVCAR-4 human tumor cell line is measured as a screen for anti-cancer activity. Cells are grown in 96 well plates and exposed to the test compound for 48 hours. Compounds are tested at a single concentration, which is 10^-5 M for most compounds. The reported endpoint is percent growth (GI% or GIPRCNT), where numbers from 0 - 100% represent growth inhibition, and numbers from -100% - 0 represent cell death. For example, a value of 40 represents 60% growth inhibition. A value of 0 means no net growth occurred over the course of the experiment. A value of -40 indicates 40% of cells at the beginning of the experiment died by the end of the experiment. A value of -100 means all cells are dead at the end of the experiment.
NCI-60 Human Tumor Cell Lines Screen was performed using the standard one-dose NCI protocol, which is described in more detail at https://dtp.cancer.gov/discovery_development/nci-60/default.htm.
Compounds with GIPRCNT values below 10 were considered active. Activity score was based on GIPRCNT using the following formula: […]
Score is 0 for GIPRCNT values of 100 or above, 50 for GIPRCNT values of 0, and 100 for GIPRCNT values of -100.
As for `O=c1c2c3c(sc2n2c(-c4cc(-c5ccccc5)nn4-c4ccccc4)nnc2n1Cc1ccccc1)CCCC3`, the growth is 83.2%.

`CC(CN1CCCCC1)C(=O)c1ccccc1` (stereo not given): the growth was 114%.

For `CC/C=C1/C(=O)C=C[C@@H]1C/C=C\CCCC(=O)O`, the growth is 86.9%.

As to `Cc1ccc(Nc2ccc(Nc3ccc(C)cc3)c3c2C(=O)c2cccc(O)c2C3=O)cc1`, the growth was 105%.

As for `O=C(Nc1cccc(Cl)c1)c1cc(N=Nc2ccc([N+](=O)[O-])cc2Cl)ccc1O`, the growth is 59.9%.

In the case of `S=C(Cc1ccc2c(c1)CCCC2)N1CCOCC1`, the growth was 96.6%.

Turning to `NC(N)=NN=C(c1ccccc1)c1ccccc1`, the growth is 71%.

With `Fc1cnc(NC2CC2)nc1-c1cnc2ccc(N3CCOCC3)cn12`, the growth is -1.69% (active).

On to `NS(=O)(=O)c1ccc(-n2nc(C(=O)N/N=C\c3ccc(F)cc3)cc2-c2ccc(Cl)cc2)cc1`, for which the growth is 97.8%.

Regarding `Cc1cc(NCc2cc(Nc3ccnc4cc(Cl)ccc34)ccc2F)nc(N2CCSCC2)n1`, the growth was 14.4%.

Consider `CCN1C(=O)N(CC)C2Nn3c(s/c(=C\c4cccc([N+](=O)[O-])c4)c3=O)=NC21` (stereo not given), for which the growth is 59.6%.

`O=C(NCCNc1cc(-c2cn(-c3ccccc3)nc2-c2cccc(O)c2)ccn1)Nc1ccccc1`: the growth is 70.1%.

`CCC(CO)Nc1nc2ccc(Cl)cc2c2ccccc12` (stereo not given): the growth was 71.3%.

`COc1ccc(C(=NN=C(N)N)c2ccc(OC)cc2)cc1`: the growth was 39.3%.

For the compound `CC(=O)OC[C@H]1OC(Sc2sc(C(=O)c3ccc(Br)cc3)c(N)c2-c2nc3ccccc3s2)[C@H](OC(C)=O)[C@@H](OC(C)=O)[C@@H]1OC(C)=O` (stereo not given in full), the growth is 12.9%.

Regarding `N#Cc1c(-c2ccccc2)cc(-c2ccc(Nc3nc(Nc4ccc(F)cc4)nc(Nc4ccc(F)cc4)n3)cc2)nc1N`, the growth was 108%.

For the compound `C=CCOC1=CC(=O)c2ccccc2C1=O`, the growth was 42.1%.

Consider `Cc1ccc(S(=O)(=O)N/N=C\c2cc(Cl)ccc2O)cc1`, for which the growth is 102%.

On to `C(=N\Nc1ncc(-c2cc3cc4c(cc3o2)OCO4)s1)/c1ccco1`, for which the growth was 32.5%.

For `CN1C(=O)N(C)C2C1NN=c1s/c(=C\c3ccccc3)c(=O)n12` (stereo not given), the growth is 66.6%.

As to `CC(C)(C)OC(=O)Nc1ccc2c(c1)C(NC(=O)Nc1cccc(C#N)c1)CC(C)(C)O2` (stereo not given), the growth is 38.6%.

In the case of `O=c1cc(-c2ccc(Cl)cc2)[nH]c2ccccc12`, the growth is 92.1%.

`CN(C)CCNc1nc2ccccc2c2c1c1c(n2Cc2ccccc2)-c2ccccc2C1=O`: the growth is -93.6% (active).

Take `Clc1cccc(Cl)c1C(Nc1nc2ccccc2s1)Nc1nc2ccccc2s1`: the growth is 84.6%.

As for `CC(CCc1ccc(Cl)c(Cl)c1)NCc1ccc(C(C)(C)C)cc1` (stereo not given), the growth was 88.1%.

`COc1ccc(/C=N/C2=C(C#N)C(c3ccc(OC)cc3)c3ccc4ccccc4c3O2)cc1` (stereo not given): the growth is 85.4%.

For `CCCCCCCC/C=C\CCCCCCCCOc1ccccc1CC(=O)NCC[N+](C)(C)C`, the growth was 78.7%.

On to `COc1c(CCC[P+](c2ccccc2)(c2ccccc2)c2ccccc2)cc2c(c1OC)OCO2`, for which the growth is 6.3% (active).

Regarding `Cc1nn(-c2ccccc2)c(Cl)c1/C=C(/NC(=O)c1ccccc1)c1nc2ccccc2[nH]1`, the growth is 106%.

As to `Cc1ccc(N2CCN(C(=S)c3cccs3)CC2)cc1`, the growth is 107%.

As to `COc1ccc2cc(-c3cc(OC)c(OC)c(OC)c3)c(=O)oc2c1`, the growth was 79.9%.

For `Cn1c(I)c(C#C[Si](C)(C)C)c(=O)n(C(=O)c2ccccc2)c1=O`, the growth is 39.5%.

`COc1ccc(-c2nc(SC(C)C)nc(NNC(N)=S)c2C#N)cc1`: the growth is 86.3%.

Turning to `O=c1c2cc(F)ccc2sc2c(NCCN3CCCCC3)nc3ccccc3c12`, the growth is 50.7%.

For the compound `Cc1cc(NCc2cc(Nc3ccnc4cc(Cl)ccc34)ccc2F)nc(N2CCN(C)CC2)n1`, the growth was 18.7%.

Regarding `COc1cc(/C=N/NC(=O)Cn2c(C(C)C)nc3ccccc32)ccc1O`, the growth was 108%.

In the case of `Cc1cc(C)c(-c2c(C)cc(C)cc2CBr)c(CBr)c1`, the growth was 74.1%.

In the case of `NS(=O)(=O)c1cnccc1Sc1ccncc1S(N)(=O)=O`, the growth is 118%.

`CN(C)CCC=C1c2ccccc2C(C)(C)c2ccccc21`: the growth was 76.5%.

`O=C(COc1ccc(/C=C2\Oc3ccccc3C2=O)cc1)c1ccc(Cl)cc1`: the growth is 115%.

Source of the values: PubChem BioAssay (NCI).
